# Laboratory results taken from the supplement of paper PMC12494721.
# Structures can show the parent of a compound that is named as a salt.
# Legend:
# Conditions in all cases: incubation time: 27 h, anaerobic, 37 °C;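 for the amine columns active = adjusted P below 0.05 in both replicates with a change the same way and a mean fold change under 0.8 or over 1.25; inactive = the rest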
# [1] = system: Clostridium sporogenes DSM 1664; test: growth (OD595) fold change vs plate DMSO controls (fold change (ratio)); higher = more growth
# How it was run: (§1)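 Each value is the mean of 2 biological replicates, and fold changes above 1.5 were set to NA. The underlying readings were taken at 595 nm from shaken anaerobic mGAM cultures in 96-well plates after 27 h at 37 °C. They were blank-subtracted, corrected for compound background using 20 µM compound solutions in water, and converted to OD with a calibration factor of 5. Growth is the fold change relative to the median of the plate DMSO controls.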
# [2] = system: Escherichia coli IAI1; test: as above
# How it was run: as §1
# [3] = system: Klebsiella aerogenes DSM 30053; test: as above
# How it was run: as §1
# [4] = system: Ruminococcus gnavus DSM 108212; test: as above
# How it was run: as §1
# [5] = system: Klebsiella aerogenes DSM 30053; test: fold change of Histamine concentration vs plate DMSO controls (fold change (ratio)); higher = more amine produced, active = hit call of the paper (significant change in both replicates, either direction)
# How it was run: (§2)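 Extracts of whole anaerobic mGAM cultures were analysed for amines by LC–triple-quadrupole MS with dynamic MRM and external calibration curves, with drift corrected within batch. Four gut strains were grown at 37 °C for 27 h in 80 µL wells with compounds at 20 µM final, sweeteners at 50 µM final. Each value expresses fold change over plate DMSO controls. The average of 2 biological replicates is shown.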
# [6] = system: Clostridium sporogenes DSM 1664; test: fold change of Tryptamine concentration vs plate DMSO controls (fold change (ratio)); higher = more amine produced, active = hit call of the paper (significant change in both replicates, either direction)
# How it was run: as §2
# [7] = system: Ruminococcus gnavus DSM 108212; test: as above
# How it was run: as §2
# [8] = system: Escherichia coli IAI1; test: fold change of Putrescine concentration vs plate DMSO controls (fold change (ratio)); higher = more amine produced, active = hit call of the paper (significant change in both replicates, either direction)
# How it was run: as §2
# [9] = system: Klebsiella aerogenes DSM 30053; test: as above
# How it was run: as §2
# [10] = system: Escherichia coli IAI1; test: fold change of Cadaverine concentration vs plate DMSO controls (fold change (ratio)); higher = more amine produced, active = hit call of the paper (significant change in both replicates, either direction)
# How it was run: as §2
# [11] = system: Klebsiella aerogenes DSM 30053; test: as above
# How it was run: as §2
# [12] = system: Ruminococcus gnavus DSM 108212; test: fold change of 2-Phenylethylamine concentration vs plate DMSO controls (fold change (ratio)); higher = more amine produced, active = hit call of the paper (significant change in both replicates, either direction)
# How it was run: as §2
SMILES,growth [1],growth [2],growth [3],growth [4],fold change of Histamine concentration [5],fold change of Tryptamine concentration [6],fold change of Tryptamine concentration [7],fold change of Putrescine concentration [8],fold change of Putrescine concentration [9],fold change of Cadaverine concentration [10],fold change of Cadaverine concentration [11],fold change of 2-Phenylethylamine concentration [12]
Clc1ccc(CO/N=C(\Cn2ccnc2)c2ccc(Cl)cc2Cl)c(Cl)c1 [Oxiconazole nitrate] (20 µM),0.912,0.995,0.981,0.321,1.02 (inactive),0.91 (inactive),0.351 (active),1.04 (inactive),1.05 (inactive),1.03 (inactive),1.07 (inactive),0.629 (inactive)
C#C[C@]1(O)CC[C@H]2[C@@H]3CCC4=CC(=O)CC[C@@H]4[C@H]3CC[C@@]21CC [(D-) Norgestrel] (20 µM),1.06,0.994,1.02,0.996,1.05 (inactive),1.01 (inactive),1.01 (inactive),0.982 (inactive),0.998 (inactive),1.03 (inactive),0.985 (inactive),0.978 (inactive)
CCN(CC)CCOC(=O)C(Cc1cccc2ccccc12)CC1CCCO1 (stereo not given) [Nafronyl oxalate] (20 µM),0.946,1.01,0.993,1,0.982 (inactive),0.969 (inactive),1.01 (inactive),1.01 (inactive),1 (inactive),1.03 (inactive),0.996 (inactive),1.01 (inactive)
Cn1c(=O)c2c(ncn2C)n(C)c1=O [Caffeine] (20 µM),1.15,0.986,0.977,0.963,1.07 (inactive),0.982 (inactive),1.06 (inactive),0.987 (inactive),0.997 (inactive),1.03 (inactive),0.987 (inactive),1.06 (inactive)
CN(C)CCC(c1ccccc1)c1ccccn1 (stereo not given) [Pheniramine maleate] (20 µM),1.03,0.982,0.985,0.784,1.02 (inactive),0.954 (inactive),0.877 (inactive),0.896 (inactive),1.01 (inactive),1.27 (active),0.986 (inactive),0.798 (inactive)
Nc1nnc(-c2cccc(Cl)c2Cl)c(N)n1 [Lamotrigine] (20 µM),0.937,0.978,0.986,0.963,0.977 (inactive),1.03 (inactive),1.04 (inactive),0.946 (inactive),1.02 (inactive),1.23 (inactive),0.989 (inactive),1.06 (inactive)
CC(=O)O[C@]1(C(C)=O)CC[C@H]2[C@@H]3C=C(C)C4=CC(=O)CC[C@@H]4[C@H]3CC[C@@]21C [Nomegestrol acetate] (20 µM),1.01,1.05,1.05,1.25,0.943 (inactive),1.01 (inactive),1.03 (inactive),1.03 (inactive),1 (inactive),0.946 (inactive),1.03 (inactive),1.02 (inactive)
C[C@@H](O)[C@H]1C(=O)N2C(C(=O)O)=C(S[C@@H]3CN[C@H](C(=O)N(C)C)C3)[C@H](C)[C@H]12 [Meropenem] (20 µM),0,0.0127,0.316,0,0.214 (active),0.0316 (active),0.0446 (active),0.278 (active),0.605 (active),0.971 (inactive),1.11 (inactive),0.0459 (active)
C1N2CN3CN1CN(C2)C3 [Methenamine] (20 µM),0.885,0.986,1.02,1.16,0.978 (inactive),1.05 (inactive),1.04 (inactive),1.01 (inactive),0.982 (inactive),1 (inactive),0.993 (inactive),1.03 (inactive)
CCCCN1CCCCC1C(=O)Nc1c(C)cccc1C (stereo not given) [Bupivacaine hydrochloride] (20 µM),1.13,1.07,1,0.881,0.967 (inactive),1.02 (inactive),1.01 (inactive),1.02 (inactive),0.995 (inactive),1.01 (inactive),1 (inactive),1.02 (inactive)
CN1CCN(c2c(F)cc3c(=O)c(C(=O)O)cn4c3c2SCC4)CC1 [Rufloxacin] (20 µM),0.0133,0.0641,0.299,0.953,0.201 (active),0.0518 (active),0.901 (inactive),0.875 (inactive),1.18 (inactive),0.26 (active),0.997 (inactive),0.952 (inactive)
CCCCNc1c(C(=O)OCC)c(C)nc2c1cnn2CC [Tracazolate hydrochloride] (20 µM),1.14,0.998,1.01,0.943,0.977 (inactive),0.933 (inactive),1.08 (inactive),1.01 (inactive),0.993 (inactive),1.03 (inactive),1 (inactive),1.11 (inactive)
COC(=O)[C@H](c1ccccc1Cl)N1CCc2sccc2C1 [Clopidogrel] (20 µM),1.01,1.25,0.982,0.969,1.06 (inactive),0.986 (inactive),0.963 (inactive),1.23 (inactive),1.02 (inactive),0.975 (inactive),0.996 (inactive),0.941 (inactive)
O=P(O)(O)C(Cl)(Cl)P(=O)(O)O [Clodronate disodium] (20 µM),0.99,1.03,1.02,1.09,1.02 (inactive),0.973 (inactive),0.999 (inactive),1.02 (inactive),1.02 (inactive),1.03 (inactive),1 (inactive),0.981 (inactive)
O=C(O)c1cn(-c2ccc(F)cc2)c2cc(N3CCNCC3)c(F)cc2c1=O [Sarafloxacin] (20 µM),0.012,0.0263,0.182,0.896,0.129 (active),0.0563 (active),0.8 (inactive),0.832 (inactive),0.651 (active),0.244 (active),0.969 (inactive),0.894 (inactive)
CC(C)(C)CC(C)(C)c1ccc(O)c(Cc2ccc(Cl)cc2Cl)c1 [Clofoctol] (20 µM),0.000434,0.973,1.01,0.559,1.01 (inactive),0.0134 (active),0.143 (active),0.999 (inactive),1.01 (inactive),1.01 (inactive),1.01 (inactive),0.132 (active)
CC(CCc1ccccc1)NCC(O)c1ccc(O)c(C(N)=O)c1 (stereo not given) [Labetalol hydrochloride] (20 µM),1.09,0.963,0.974,0.85,0.944 (inactive),1 (inactive),0.967 (inactive),1.01 (inactive),0.996 (inactive),0.923 (inactive),1 (inactive),0.939 (inactive)
CN[C@H]1CC[C@@H](c2ccc(Cl)c(Cl)c2)c2ccccc21 [Sertraline] (20 µM),1.13,1.01,1.02,0.975,0.995 (inactive),1.01 (inactive),0.902 (inactive),1.03 (inactive),1 (inactive),1.1 (inactive),0.996 (inactive),1.02 (inactive)
CCN(CC)Cc1cc(Nc2ccnc3cc(Cl)ccc23)ccc1O [Amodiaquine dihydrochloride dihydrate] (20 µM),0.973,0.964,0.915,1.02,1.03 (inactive),1.01 (inactive),1.01 (inactive),0.928 (inactive),1.01 (inactive),0.967 (inactive),0.978 (inactive),1.03 (inactive)
Cc1cc(NC(=O)C2=C(O)c3ccccc3S(=O)(=O)N2C)no1 [Isoxicam] (20 µM),1.11,1.05,0.997,1.02,0.996 (inactive),1.02 (inactive),1.02 (inactive),1.03 (inactive),1.01 (inactive),0.969 (inactive),0.994 (inactive),0.947 (inactive)
C#C[C@]1(O)CC[C@H]2[C@@H]3CCc4cc(OC)ccc4[C@H]3CC[C@@]21C [Mestranol] (20 µM),0.992,0.999,1.09,1.14,0.93 (inactive),1.04 (inactive),0.893 (inactive),0.949 (inactive),1.01 (inactive),1.01 (inactive),1.01 (inactive),0.831 (inactive)
C[C@]12CC[C@H]3C(=CCc4cc(O)ccc43)[C@@H]1CCC2=O [Equilin] (20 µM),0.994,0.964,0.954,1,1.01 (inactive),1.02 (inactive),0.996 (inactive),1.07 (inactive),0.996 (inactive),1.03 (inactive),0.978 (inactive),0.93 (inactive)
CCOc1ccc(NC(C)=O)cc1 [Phenacetin] (20 µM),1.11,1.02,1.01,1.3,1.03 (inactive),0.966 (inactive),0.999 (inactive),1.07 (inactive),1.02 (inactive),0.997 (inactive),1.01 (inactive),0.992 (inactive)
CC[C@H]1OC(=O)[C@H](C)[C@@H](O[C@H]2C[C@@](C)(OC)[C@@H](O)[C@H](C)O2)[C@H](C)[C@@H](O[C@@H]2O[C@H](C)C[C@H](N(C)C)[C@H]2O)[C@](C)(O)C[C@@H](C)/C(=N\OCOCCOC)[C@H](C)[C@@H](O)[C@]1(C)O [Roxithromycin] (20 µM),0.00175,0.826,0.95,0.194,0.995 (inactive),0.0367 (active),0.0981 (active),0.576 (active),0.973 (inactive),0.909 (inactive),1 (inactive),0.123 (active)
CN1CCC(=C2c3ccccc3CCc3sccc32)CC1 [Pizotifen malate] (20 µM),1.3,1.03,0.982,0.963,1.06 (inactive),1.01 (inactive),0.924 (inactive),1 (inactive),1.01 (inactive),1.04 (inactive),0.994 (inactive),0.987 (inactive)
